“And” between values parts separate entries of the source, which are not always exact repeats. Equal values may be shown once. Compounds without any hit were thinned out: in the full panel of roughly 83,000, 20% have a hit.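 The endpoint reported here, percent growth, reads 100 for growth as untreated, 0 for no net growth and -100 for all cells dead.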 Values without a mark were called inactive. The source made the active and inactive calls. How the source made its calls: active means growth percent below 10; inactive means the rest.
Test system: MDA-MB-468 breast
Assay: NCI-60 one-dose screen, 48 h (100 = growth as untreated, 0 = no growth, -100 = all killed)
Conditions: 10 µM unless noted

| SMILES | growth |
| --- | --- |
| COc1cccc(/C=C2\Cc3ccccc3C2=O)c1 | 99.6% |
| CC1CN(CC(O)c2ccc(Br)cc2)CCO1 (stereo not given) | 115% |
| c1nc(SC2=NCCN2)c2[nH]cnc2n1 | 14.7% |
| C=C1C(=O)O[C@H]2[C@H]1CC/C(COC(=O)CCCCCC(=O)OC/C1=C/CC[C@@]3(C)O[C@H]3[C@H]3OC(=O)C(=C)[C@@H]3CC1)=C\CC[C@@]1(C)O[C@@H]21 | -33.4% (active) |
| O=C(COc1ccc(/C=C2\Cc3ccc(Cl)cc3C2=O)cc1)Nc1nc2ccccc2s1 | 109% |
| Cn1c2ccccc2c2c3c(c4c5ccccc5n(CCCCCC#N)c4c21)C(=O)N(O)C3=O | -49.5% (active) |
| CCC(c1ccccc1)C(CC)c1ccc(O)c(O)c1 (stereo not given) | 90.9% |
| CCc1ccc(NC(=O)N[C@@H](Cc2cccc(C)c2)C(=O)N[C@@H]2C(=O)N3CCC[C@H]3C(=O)N3CCCC[C@H]3C(=O)N[C@@H](CO)C(=O)N3C[C@H](C)C[C@H]3C(=O)O[C@H]2C)c(F)c1 | -14.2% (active) |
| C=CCn1c(SCC(=O)NCc2cc(C)c(O)c(C)c2)nc2ccc(Cl)cc2c1=O | 91.1% |
| Cn1cc(C2=C(c3coc4cc(Br)ccc34)C(=O)NC2=O)c2ccccc21 | 5.23% (active) |
| COc1ccc(Cn2cc3c(c2-c2cc(OC)c(OC)c(OC)c2)CCCc2cnoc2-3)cc1 | 48.6% |
| c1coc(CNc2c3ccccc3nc3ccccc23)c1 | 29.4% |
| OCc1cccc2ccccc12 | 124% |
| Cc1ccc2nc3c(nc2c1)-c1cccc2cccc-3c12 | 48.1% |
| COc1cc(/C=C/C(C)=O)ccc1O | 100% and 111% |
| Cc1nn(CCO)c(C)c1N=[N+]([O-])c1c(C)nn(CCO)c1C | -59% (active) |
| Brc1ccc(-c2nc3ccccc3s2)cc1 | 93% |
| N#Cc1nc(-c2ccc(Cl)cc2)oc1N1CCC(S(=O)(=O)N2CCOCC2)CC1 | 97.5% |
| COc1ccc([C@H]2c3[nH]c4ccccc4c3C[C@@H]3C(=O)N(C4CCN(Cc5ccccc5)CC4)CC(=O)N23)c(OC)c1 | 63.4% |
| CCCn1cnc2c(c1=N)C(c1ccc(Cl)cc1)c1sc3c(F)cccc3c1O2 (stereo not given) | 42.4% |

| SMILES | growth |
| --- | --- |
| c1ccc(-c2cccc(-c3ccccn3)n2)nc1 | -15.6% (active) |
| CCS(=O)(=O)Nc1ccc(C(=O)CC2(O)C(=O)Nc3ccccc32)cc1 (stereo not given) | 95.4% |
| Cn1c(=O)[nH]c(=O)c2nc3c(nc21)-c1ccccc1C3=O | 82.8% |
| CC(=O)C1=C(O)C=C2Oc3c(C(=O)/C=C/c4ccccc4)c(O)c(C)c(O)c3[C@]2(C)C1=O | 30.3% |
| O=C(NCc1ccc2c(c1)OCO2)NCC1CCCC(CNC(=O)NCc2ccc3c(c2)OCO3)C1 (stereo not given) | 104% |
| CCN(C(=O)CN1CCN(c2cc3c(cc2F)c(=O)c(C(=O)O)cn3C2CC2)CC1)c1nc(-c2ccc(OC)cc2)cs1 | 60.9% |
| Cc1cc(O)cc(O)c1N=NC1=NCCS1 | 109% |
| CC(C)=CCNc1ncnc2c1ncn2C1OC(COP(=O)(O)O)C(O)C1O (stereo not given) | 23.3% |
| Cc1cc(=NO)cc(C)n1O | 98.1% |
| Nc1nc(NC2CC2)cc(-c2cccc(Cl)c2Cl)n1 | 30.8% |
| COC(=O)c1ccccc1C(=O)c1c(C)cc(C)cc1C | 103% |
| COc1ccc(C(=O)N2NC(=O)/C(=C/c3cn(-c4ccccc4)nc3-c3ccccc3)N=C2c2ccccc2)cc1 | 95.7% |
| N#Cc1c(-c2ccccc2)nc(SCC(O)CN2CCOCC2)nc1N1CCOCC1 (stereo not given) | 76.7% |
| Cc1ccc(N2C(=O)CCC2=O)cc1 | 103% |
| CC(=O)O[C@@H]1C(=O)N(c2cnccn2)[C@H]1c1ccccc1[N+](=O)[O-] | -4.17% (active) |
| N#CSCC1CC(O)(c2ccccc2)C(c2ccccc2)C(c2ccc(F)cc2)O1 (stereo not given) | -13.4% (active) |
| N#Cc1ncc(-c2ccc(C(F)(F)F)cc2)c(NC2CCCCCC2)n1 | -8.28% (active) |
| COc1ccc(C2SCC(=O)N2NC(=O)c2ccc(NC(=O)c3ccccn3)cc2)cc1OC (stereo not given) | 104% |
| CC(C)c1ccc(C(=O)Nc2sc3cc(O)ccc3c2C#N)cc1 | 12.5% |
| CCCCCCCCn1ccc2cc(NC(=O)Cn3cc(CN4CCCCC4)nn3)ccc21 | -14.6% (active) |
